Peg3 prom inh – reduces Peg3 promoter-driven luciferase expression in HeLa; AID 588405; inhibition, % at 20 µM; 360,000 compounds, 1.7% hits; HeLa PEG-Prom luciferase reporter, luminescence, overnight;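 active means inhibition of at least 50% at 20 µM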
HSP90 refold inh – inhibitors of HSP90 luciferase refolding in rabbit reticulocyte lysate | luciferase refolding luminescence, 3 h | inhibition, % at 5.6 µM | 290,000 compounds, 0.91% hits | AID 1789;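 active means inhibition above the screen-wide mean plus 3 SD, computed separately per campaign, cut at about 16% in these data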;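 further: inhibitors lower the luminescence because luciferase stays unfolded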
KKLEB cytotox – counter-screen for CF NF-kB inhibitors: cytotoxicity | KKLEB CF airway cells viability, ATPlite luminescence, overnight; stronger effect = lower value; cells stimulated with P. aeruginosa culture filtrate | activity change (cytotoxicity), % at 5 µM | 360,000 compounds, 0.36% hits | AID 602141;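 active means corrected activity change at or below -50% at 5 µM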
LGR2 inh – blocks bursicon-induced cAMP signaling via Drosophila LGR2 | HEK293 LGR2, CRE-luciferase, bursicon-stimulated, 4 h | inhibition, % at 9.99 µM | AID 720647 | 380,000 compounds, 0.35% hits;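 active means drop in luminescence signal, shown as inhibition above about 50% in the replicate tests, limit read from the data, passing the limit was not always enough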;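 further: agonist challenge used bursicon conditioned medium at about half maximal strength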
CF NFkB inh – blocks PAF-induced NF-kB reporter in cystic fibrosis cells; AID 588850; 360,000 compounds, 0.86% hits; KKLEB NF-kB-GFP reporter, GFP fluorescence overnight; inhibition, % at 5 µM;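 active means at least 50% inhibition at 5 µM, scaled per plate between neutral and stimulator controls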;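 further: PAF is a Pseudomonas aeruginosa culture filtrate used as stimulus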
Mdm2 MdmX PPI – human Mdm2/MdmX binding inhibition. O15151+Q00987. SaOS-2 split-luciferase Mdm2/MdmX complementation, luminescence. inhibition, % at 8 µM. 330,000 compounds, 3% hits. AID 485346;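 active means inhibition of at least 50% at 8 µM in the primary screen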
Target sequence (O15151 whole entry, looked up): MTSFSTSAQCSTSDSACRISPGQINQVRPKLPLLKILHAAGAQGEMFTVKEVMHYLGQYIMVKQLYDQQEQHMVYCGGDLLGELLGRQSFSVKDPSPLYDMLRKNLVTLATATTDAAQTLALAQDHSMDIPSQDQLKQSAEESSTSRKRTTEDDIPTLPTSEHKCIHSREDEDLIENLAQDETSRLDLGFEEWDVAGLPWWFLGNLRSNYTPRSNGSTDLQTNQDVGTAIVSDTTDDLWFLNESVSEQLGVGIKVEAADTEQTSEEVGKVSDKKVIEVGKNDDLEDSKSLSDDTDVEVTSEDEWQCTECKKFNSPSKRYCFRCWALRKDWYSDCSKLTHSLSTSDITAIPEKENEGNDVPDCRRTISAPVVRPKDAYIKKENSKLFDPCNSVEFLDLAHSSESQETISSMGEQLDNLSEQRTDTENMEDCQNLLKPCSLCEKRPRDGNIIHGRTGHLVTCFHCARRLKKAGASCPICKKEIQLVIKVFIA
Target sequence (Q00987 whole entry, looked up): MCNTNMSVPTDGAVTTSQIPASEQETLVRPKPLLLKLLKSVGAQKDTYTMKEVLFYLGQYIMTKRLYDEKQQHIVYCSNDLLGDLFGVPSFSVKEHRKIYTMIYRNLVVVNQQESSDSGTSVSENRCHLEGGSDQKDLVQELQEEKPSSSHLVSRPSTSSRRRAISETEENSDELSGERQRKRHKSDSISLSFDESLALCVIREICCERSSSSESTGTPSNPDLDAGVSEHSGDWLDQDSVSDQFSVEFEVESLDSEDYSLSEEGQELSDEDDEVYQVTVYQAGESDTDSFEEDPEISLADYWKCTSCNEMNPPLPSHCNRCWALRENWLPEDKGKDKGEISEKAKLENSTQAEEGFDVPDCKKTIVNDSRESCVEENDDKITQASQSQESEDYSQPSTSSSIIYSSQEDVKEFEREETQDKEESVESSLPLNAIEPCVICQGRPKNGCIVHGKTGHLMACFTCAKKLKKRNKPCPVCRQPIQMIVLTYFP
Mdm2-MdmX conf – human Mdm2/MdmX binding inhibition, confirmed; shares compounds with Mdm2 MdmX PPI; luminescent assay; 10,000 compounds, 55% hits; inhibition, % at 8 µM; in the data active means inhibition above about 40%
Full FLuc ctr – counter-screen for Mdm2/MdmX inhibitors: full-length luciferase | shares compounds with Mdm2 MdmX PPI | SaOS-2 full-length luciferase counterscreen, luminescence | inhibition, % at 8 µM | 6,200 compounds, 77% hits;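 active means mean inhibition at 8 µM reaching about 37%, which flags the compound as non-specific, limit read from the data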;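 further: p53-null SaOS-2 cells with luciferase driven by a doxycycline-inducible promoter; compound on cells about two nights before reading with doxycycline added after day one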
Hits are given with their value; 0 = inactive; - = no result given. Compounds with a hit are over-represented: about 3.6% of the library has one in this group of screens.

SMILES	Peg3 prom inh	HSP90 refold inh	KKLEB cytotox	LGR2 inh	CF NFkB inh	Mdm2 MdmX PPI	Mdm2-MdmX conf	Full FLuc ctr
O=C(NCC[C@H]1CC[C@@H](NS(=O)(=O)Cc2ccccc2)[C@@H](CO)O1)C1CC1	-	-	-	0	-	-	-	-
CC(=O)c1c(C)[nH]c(C(=O)Nc2cccc(S(=O)(=O)N3CCOCC3)c2)c1C	0	0	0	0	0	58.2	0	87.2
CO[C@@H]1CN(C)C(=O)c2ccc(NC(=O)c3cc(C)on3)cc2OC[C@@H](C)N(CC2CC2)C[C@@H]1C	-	-	-	0	-	-	-	-
CN(C)c1ccc(CCc2ccc(N)cc2)cc1	0	-	0	0	0	0	-	-
COc1cc(C(N)=O)cc(Br)c1OC	0	0	0	-	0	59	0	-
O=C(O)[C@H]1CC=C[C@H]2CCN(Cc3ccc(Cl)c(Cl)c3)C(=O)[C@@H]12	0	-	0	0	0	0	-	-
O=C(NCCc1ccc(Cl)cc1)c1ccc2ccccc2n1	0	0	0	0	0	0	-	-
CCn1c(=O)c(C(=O)Nc2ccccc2)c(O)c2ccccc21	0	0	0	0	0	0	-	-
C=CC[C@@H](CC(=O)N[C@H](CO)Cc1ccccc1)C(=O)N[C@@H](COC(=O)[C@@H](CC=C)Cc1ccc(F)cc1)Cc1ccccc1	0	-	0	0	0	70	0	-
COc1ccc(NC(=O)c2nc(C)c(C3(C)CC(c4ccccc4)=NO3)s2)cc1 (stereo unspecified)	0	-	0	0	0	59.3	57.6	71.7
CC(C)NC(=O)N(C)C[C@H]1Oc2ncc(C#CCC3CCCC3)cc2C(=O)N([C@@H](C)CO)C[C@H]1C	-	-	-	0	-	-	-	-
Cc1cc(C)c2nc(SCC(=O)Nc3cc(C)on3)c(C#N)cc2c1	0	0	0	0	0	57.8	0	-
COc1ccc(NC(=O)c2cc(-c3ccncc3)nc3ccc(Br)cc23)cc1OC	94.4	0	0	0	0	96.7	0	-
CCN1CCN(c2cc(C)c3cc(NC(=O)c4cncc(Br)c4)ccc3n2)CC1	0	0	0	-	0	66.2	0	-
COc1ccc(C(C)NC(=S)NCc2ccc(F)cc2)cc1OC (stereo unspecified)	0	0	0	0	0	0	-	-
Cc1c(C(=O)OCCOC(C)C)[nH]c2c1C(=O)CC(c1ccco1)C2 (stereo unspecified)	0	0	0	-	0	63.8	48.4	86.2
COc1ccc(C(=O)c2ccc3oc(-c4ccc(OC)cc4)c(-c4ccc(O)cc4)c3c2)cc1	0	-	0	0	0	66.0	0	-
CN(Cc1ccccc1)c1ncnc2ccc(Br)cc12	0	0	0	-	0	57.3	48.8	38.6
C[C@@H]1CN([C@H](C)CO)C(=O)c2cccc(NC(=O)Nc3ccc4c(c3)OCO4)c2O[C@@H]1CN(C)C(=O)Nc1ccc(F)cc1	-	-	-	0	-	-	-	-
COc1cc(/C=C/C(=O)O)ccc1O	0	-	0	-	0	0	-	-
CCN1CCN(CCCNC(=O)c2ccc(/C=C3/Oc4ccccc4N(Cc4cccc(C)c4)C3=O)cc2)CC1	74.8	0	0	-	0	100.4	0	-
Cc1cc(C)n2nc(N)c(N=Nc3ccccc3)c2n1	0	0	0	0	0	0	-	-
COc1ccc(OC)c(-n2nnnc2SCC(=O)Nc2ccc3c(c2)OCCO3)c1	0	0	0	-	0	82	0	-
OCCN1CCN(C2Cc3cc(Cl)ccc3Sc3ccc(Cl)cc32)CC1 (stereo not drawn) (tested in a mixture with another compound)	65.1	0	0	-	0	59.2	0	-
CN(C)CCCNC(=O)C[C@H]1CC[C@H](NC(=O)c2ccccc2F)[C@H](CO)O1	-	-	-	0	-	-	-	-
SMILES	Peg3 prom inh	HSP90 refold inh	KKLEB cytotox	LGR2 inh	CF NFkB inh	Mdm2 MdmX PPI	Mdm2-MdmX conf	Full FLuc ctr
CC1(C)Cc2c(c(N3CCOCC3)nc3sc(-c4ccc(C(=O)O)o4)c(N)c23)CO1	0	0	0	-	0	0	-	-
COc1ccc(C[C@H]2CCn3cc(nn3)COC[C@H](C(C)C)NC2=O)cc1	-	-	-	0	-	-	-	-
CC(C)(C)NC(=O)Cn1nnc(-c2ccccc2NC(=O)c2cnccn2)n1	0	0	0	-	0	0	-	-
C/C=C/c1ccc([C@H]2[C@@H](CO)N(C(=O)C3CCC3)C23CN(S(=O)(=O)CC)C3)cc1	-	-	-	0	-	-	-	-
COC(=O)c1cc(NC(=O)c2c(Cl)nc3sccn23)cc(C(=O)OC)c1	0	0	0	-	0	68	0	-
O=C(CN1C(=O)S/C(=C\c2cccc(Cl)c2)C1=O)NC1C=CS(=O)(=O)C1 (stereo unspecified)	0	0	0	0	0	57	0	-
CCOc1ccc(C(O)(CCC(C)C)C(CN2CCOCC2)c2ccccc2)cc1 (stereo unspecified)	0	0	0	0	0	0	-	-
CO[C@H]1CN(C)C(=O)c2cc(NC(=O)c3ccccc3F)ccc2OC[C@H](C)N(C)C[C@@H]1C	-	-	-	0	-	-	-	-
O=C(Nc1ccccc1N1CCN(C(=O)c2ccc(Cl)cc2)CC1)c1ccc([N+](=O)[O-])o1	0	0	0	-	0	55	0	-
Cn1nc(-c2ccc(N3CCCCC3)c(NC(=O)c3ccco3)c2)c2ccccc2c1=O	0	0	0	0	0	88.0	43.5	40.9
CCC(C)NC(=O)c1ccc2c(Cl)c3c(nc2c1)CCC3 (stereo unspecified)	0	0	0	0	0	0	-	-
COc1ccc(Cl)cc1NC(=O)CN(C)C(=O)c1sc2ccccc2c1Cl	0	-	0	0	0	54.0	0	-
N#C/C(=C(/O)COC(=O)CCC1CCCCC1)c1nc2ccccc2[nH]1	0	0	0	-	0	66.3	0	-
COC(=O)c1ccc(NC(=O)Nc2ccc([N+](=O)[O-])cc2)cc1	0	0	0	0	0	58.8	43.1	84.9
CCOc1cc2[nH]c(=S)n(CCc3ccc(OC)c(OC)c3)c(=O)c2cc1OCC	64	0	0	-	0	83	0	-
CCCn1c(NC(=S)Nc2ccccc2)nc2ccccc21	0	0	0	0	0	52.2	0	-
Cc1nn2c(NCc3ccccn3)cc(C(C)C)nc2c1-c1ccccc1	0	0	0	0	0	63.6	41.0	0
Cc1ccc(C(=O)Cn2c(=N)n(CCN3CCOCC3)c3ccccc32)cc1	0	-	0	0	0	0	-	-
O=C(Nc1ccc(N2CCOCC2)c(Cl)c1)c1cc(F)c(F)cc1Cl	0	0	0	-	0	0	-	-
O=C1CSC(=S)N1c1cccnc1	0	0	0	0	0	0	-	-
O=C(CN(c1cccc(Br)c1)S(=O)(=O)c1ccccc1)N/N=C/c1cc([N+](=O)[O-])ccc1O	0	-	0	0	0	52	0	-
COc1ccc2ccccc2c1/C=N/NC(=O)c1nnn(-c2nonc2N)c1C(C)C	0	0	0	0	0	0	-	-

Assay outcomes from PubChem BioAssay.
